The record followed here is the supplement of paper PMC10849652.

Test in all cases: log2 fold change, soluble protein after heating vs DMSO (PISA); higher = thermal stabilisation; K562 cells, 10 uM, 30 min; active = over 0.2 and 3.5 SD of the protein, either way, in both replicates (recomputed)
Compound in one experiment: C#Cc1cccc(Nc2ncnc3cc(OCCOC)c(OCCOC)cc23)c1 [erlotinib]
In short, it runs like this: (§1)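 K562 cells at 2×10^6 cells/mL were given 10 μM compound for 30 min. Aliquots then went through 3 min of heating across 48°C-58°C, were pooled, and were extracted in PBS with 0.5% NP-40 at 4°C, and the supernatant after 21,000xg for 90 min was quantified by TMTpro 16plex LC-MS/MS with channel sums equalised. Thermal stability relative to control samples, from duplicates, is given as log2 fold change.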

Compound in experiment [1]: C1=CC(=C(C=C1Cl)C2=NC3=NC=CN=C3C(=N2)NC4=CC=NC=C4)F
In short, it runs like this: as §1

Compound in experiment [2]: C1=CC(=CC=C1C2=NC3=C(N2)C=C(C=C3)C(=O)N)OC4=CC=C(C=C4)Cl
In short, it runs like this:
as §1

Compound in experiment [3]: CC(C)(O)CC(=O)NCCn1ccc2ncnc(Nc3ccc(Oc4cccc(C(F)(F)F)c4)c(Cl)c3)c21
In short, it runs like this:
as §1

Compound in experiment [4]: CC(C)C1=C2N=C(C=C(N2N=C1)NCC3=CC=CC=C3)NCCCCCCN
In short, it runs like this:
as §1

Compound in experiment [5]: CC1=C(C(CC(=O)N1)C2=CC=C(C=C2)C(F)(F)F)C(=O)NC3=C(C=C4C(=C3)C=NN4)F
In short, it runs like this: as §1

Compound in experiment [6]: C1=CC2=NC=CN=C2C=C1/C=C/3\C(=O)NC(=O)S3
In short, it runs like this: as §1

Compound in a further experiment: C=CC(=O)N1CCC[C@@H](n2nc(-c3ccc(Oc4ccccc4)cc3)c3c(N)ncnc32)C1 [ibrutinib]
In short, it runs like this:
as §1

Compound in experiment [7]: C/C(=N\NC(=O)C1=CC(=CC=C1)S(=O)(=O)N2CCOCC2)/C3=C(C=CC(=C3)Cl)O
In short, it runs like this:
as §1

Compound in experiment [8]: C1=CC2=C(C=CC(=C2)/C=C\3/C(=O)NC(=NCC4=CC=CS4)S3)N=C1
In short, it runs like this: as §1

Compound in experiment [9]: C1=CC=C(C=C1)C2=NC(=C(N2)C3=CC=NC=C3)C4=CC(=C(C=C4)Cl)O
In short, it runs like this:
as §1

Compound in experiment [10]: C1=CC=C2C(=C1)C3=NNC4=CC=CC(=C43)C2=O
In short, it runs like this: as §1

Compound in experiment [11]: C1CCN(C1)C(=O)NC2=CC=CC(=C2)NC3=NC=C(C(=N3)NCCC4=CN=CN4)Br
In short, it runs like this:
as §1

Compound in experiment [12]: C1CN(CCC1(CC2=CC=C(C=C2)Cl)N)C3=NC=NC4=C3C=CN4
In short, it runs like this: as §1

Compound in another experiment: C1COCCN1CCN2C3=CC=CC=C3N=C2NC(=O)C4=CC(=CC=C4)[N+](=O)[O-] [IRAK-1-4 Inhibitor I]
In short, it runs like this: as §1

Compound in experiment [13]: CC(=O)c1cnc2ccc(-c3cc(Cl)c(O)c(Cl)c3)nc2c1N[C@H]1CC[C@H](CN(C)C)CC1
In short, it runs like this:
as §1

Compound in the next experiment: CC(C)(C)Cn1c(N)nc2ccc(-c3[nH]c(C(C)(C)C)nc3-c3ccc(F)cc3)nc21 [ralimetinib]
In short, it runs like this: as §1

Compound in experiment [14]: CC(C)C[C@@H](C=O)NC(=O)[C@H](CC(C)C)NC(=O)[C@H](CC(C)C)NC(=O)OCc1ccccc1
In short, it runs like this: as §1

Compound in another experiment: CC(C)N(C[C@H]1O[C@@H](n2cnc3c(N)ncnc32)[C@H](O)[C@@H]1O)[C@H]1C[C@@H](CCc2nc3cc(C(C)(C)C)ccc3[nH]2)C1 [pinometostat]
In short, it runs like this: as §1

Compound in experiment [15]: CC1=C(C2=C(C=C1)C(=O)C3=CC=CC=C3N2CCCN)C
In short, it runs like this: as §1

The full data set covers some 7,900 targets. This sample favours those with a hit. About 0.6% of all pairs of compound and target were hits. Unmarked numbers belong to inactive results.

UniProt Q5JWR5, sequence (Q5JWR5 whole entry, looked up): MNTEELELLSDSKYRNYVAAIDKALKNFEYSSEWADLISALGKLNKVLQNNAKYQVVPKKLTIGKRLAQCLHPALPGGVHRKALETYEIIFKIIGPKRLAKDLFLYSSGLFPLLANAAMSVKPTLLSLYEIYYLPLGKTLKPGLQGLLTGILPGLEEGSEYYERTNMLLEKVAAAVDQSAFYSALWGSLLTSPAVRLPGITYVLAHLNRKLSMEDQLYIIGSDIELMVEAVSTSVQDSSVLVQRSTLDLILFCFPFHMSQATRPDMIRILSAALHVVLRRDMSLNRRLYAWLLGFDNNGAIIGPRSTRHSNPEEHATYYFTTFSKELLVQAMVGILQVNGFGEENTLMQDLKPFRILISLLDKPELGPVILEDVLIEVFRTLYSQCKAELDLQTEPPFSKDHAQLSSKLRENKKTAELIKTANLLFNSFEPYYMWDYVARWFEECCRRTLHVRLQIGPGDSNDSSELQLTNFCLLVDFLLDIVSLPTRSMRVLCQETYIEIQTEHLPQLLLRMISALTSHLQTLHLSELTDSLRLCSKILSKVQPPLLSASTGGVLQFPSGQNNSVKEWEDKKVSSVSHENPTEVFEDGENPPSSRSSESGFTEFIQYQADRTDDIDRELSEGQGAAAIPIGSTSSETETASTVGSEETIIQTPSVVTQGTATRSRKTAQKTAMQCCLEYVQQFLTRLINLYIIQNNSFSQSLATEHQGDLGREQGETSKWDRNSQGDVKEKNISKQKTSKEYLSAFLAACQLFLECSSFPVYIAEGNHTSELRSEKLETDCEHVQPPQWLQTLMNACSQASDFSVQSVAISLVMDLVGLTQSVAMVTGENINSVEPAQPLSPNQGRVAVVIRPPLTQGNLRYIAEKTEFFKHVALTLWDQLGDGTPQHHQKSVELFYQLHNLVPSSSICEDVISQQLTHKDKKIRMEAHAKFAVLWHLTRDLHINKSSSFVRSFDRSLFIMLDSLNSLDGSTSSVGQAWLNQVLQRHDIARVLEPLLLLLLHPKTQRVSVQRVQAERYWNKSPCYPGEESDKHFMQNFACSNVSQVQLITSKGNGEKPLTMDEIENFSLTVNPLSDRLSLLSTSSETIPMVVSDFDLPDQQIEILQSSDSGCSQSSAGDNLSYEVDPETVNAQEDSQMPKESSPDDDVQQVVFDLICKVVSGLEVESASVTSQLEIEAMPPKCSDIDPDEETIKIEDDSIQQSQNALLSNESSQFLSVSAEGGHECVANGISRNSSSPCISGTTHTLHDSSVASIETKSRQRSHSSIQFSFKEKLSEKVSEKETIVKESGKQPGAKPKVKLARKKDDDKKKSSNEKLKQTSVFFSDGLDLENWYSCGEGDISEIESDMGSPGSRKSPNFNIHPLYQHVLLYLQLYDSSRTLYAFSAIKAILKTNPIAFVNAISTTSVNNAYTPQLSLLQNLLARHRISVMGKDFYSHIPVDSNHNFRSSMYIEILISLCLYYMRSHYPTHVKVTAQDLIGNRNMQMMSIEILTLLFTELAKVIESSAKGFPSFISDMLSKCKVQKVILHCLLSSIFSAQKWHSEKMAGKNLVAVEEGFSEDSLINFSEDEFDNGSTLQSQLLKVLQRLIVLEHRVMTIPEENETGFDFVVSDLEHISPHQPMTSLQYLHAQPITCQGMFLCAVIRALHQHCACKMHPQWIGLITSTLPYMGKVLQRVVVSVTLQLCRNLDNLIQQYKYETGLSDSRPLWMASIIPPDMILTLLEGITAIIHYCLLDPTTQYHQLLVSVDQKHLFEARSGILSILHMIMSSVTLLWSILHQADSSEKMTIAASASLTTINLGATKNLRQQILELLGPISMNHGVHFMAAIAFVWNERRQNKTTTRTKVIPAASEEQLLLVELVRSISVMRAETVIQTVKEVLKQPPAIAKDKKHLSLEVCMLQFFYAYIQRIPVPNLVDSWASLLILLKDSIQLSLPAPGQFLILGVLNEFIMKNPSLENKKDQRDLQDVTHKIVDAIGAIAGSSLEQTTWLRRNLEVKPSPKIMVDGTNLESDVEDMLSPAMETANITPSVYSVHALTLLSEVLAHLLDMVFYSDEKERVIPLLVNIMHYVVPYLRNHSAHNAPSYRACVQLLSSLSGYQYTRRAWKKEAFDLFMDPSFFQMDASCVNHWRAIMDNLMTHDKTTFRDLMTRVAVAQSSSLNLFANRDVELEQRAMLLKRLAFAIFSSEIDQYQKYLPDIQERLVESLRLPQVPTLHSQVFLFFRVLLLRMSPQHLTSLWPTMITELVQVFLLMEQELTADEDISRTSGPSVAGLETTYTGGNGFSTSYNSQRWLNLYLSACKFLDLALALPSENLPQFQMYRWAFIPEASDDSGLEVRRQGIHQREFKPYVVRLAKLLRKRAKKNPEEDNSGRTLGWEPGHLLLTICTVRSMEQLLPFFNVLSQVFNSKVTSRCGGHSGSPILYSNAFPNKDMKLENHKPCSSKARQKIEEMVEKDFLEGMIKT
UniProt Q9P2D6, sequence (Q9P2D6 whole entry, looked up): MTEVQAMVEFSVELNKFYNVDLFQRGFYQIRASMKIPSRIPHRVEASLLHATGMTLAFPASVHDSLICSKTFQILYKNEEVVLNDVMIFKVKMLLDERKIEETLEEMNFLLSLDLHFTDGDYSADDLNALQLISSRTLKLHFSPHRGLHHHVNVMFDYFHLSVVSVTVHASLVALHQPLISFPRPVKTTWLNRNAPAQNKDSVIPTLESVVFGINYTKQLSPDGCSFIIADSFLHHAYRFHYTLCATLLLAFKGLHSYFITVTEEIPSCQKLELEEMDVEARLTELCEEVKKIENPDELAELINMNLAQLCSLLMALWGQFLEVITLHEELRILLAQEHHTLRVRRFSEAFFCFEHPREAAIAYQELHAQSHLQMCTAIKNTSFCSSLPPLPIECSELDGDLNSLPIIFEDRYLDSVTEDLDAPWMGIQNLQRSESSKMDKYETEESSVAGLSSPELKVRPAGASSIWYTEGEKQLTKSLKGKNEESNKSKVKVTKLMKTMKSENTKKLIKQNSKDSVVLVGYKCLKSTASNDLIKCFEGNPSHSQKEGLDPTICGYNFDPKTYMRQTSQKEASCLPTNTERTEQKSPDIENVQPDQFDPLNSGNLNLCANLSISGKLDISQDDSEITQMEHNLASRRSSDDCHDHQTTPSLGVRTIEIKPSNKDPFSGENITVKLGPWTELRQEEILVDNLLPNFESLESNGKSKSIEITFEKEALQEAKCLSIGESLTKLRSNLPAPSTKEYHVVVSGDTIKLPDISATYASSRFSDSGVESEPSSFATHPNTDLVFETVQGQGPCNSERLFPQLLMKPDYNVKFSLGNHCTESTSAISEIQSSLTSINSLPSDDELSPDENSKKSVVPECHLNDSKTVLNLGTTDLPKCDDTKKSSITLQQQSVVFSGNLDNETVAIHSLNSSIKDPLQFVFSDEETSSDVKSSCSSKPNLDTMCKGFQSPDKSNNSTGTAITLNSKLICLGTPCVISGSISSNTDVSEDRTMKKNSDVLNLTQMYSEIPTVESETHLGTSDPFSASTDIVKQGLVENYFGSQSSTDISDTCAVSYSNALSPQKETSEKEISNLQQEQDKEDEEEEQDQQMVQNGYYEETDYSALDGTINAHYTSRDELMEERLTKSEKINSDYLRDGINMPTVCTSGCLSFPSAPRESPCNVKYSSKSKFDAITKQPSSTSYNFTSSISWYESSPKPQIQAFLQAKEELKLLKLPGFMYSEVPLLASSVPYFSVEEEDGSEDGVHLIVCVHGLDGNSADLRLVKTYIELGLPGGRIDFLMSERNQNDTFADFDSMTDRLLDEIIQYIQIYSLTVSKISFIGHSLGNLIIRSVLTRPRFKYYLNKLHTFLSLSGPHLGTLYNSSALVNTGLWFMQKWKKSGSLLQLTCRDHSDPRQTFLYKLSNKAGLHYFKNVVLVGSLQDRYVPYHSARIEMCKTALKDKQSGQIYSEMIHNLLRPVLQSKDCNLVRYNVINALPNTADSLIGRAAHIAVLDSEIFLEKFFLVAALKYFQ
UniProt Q6UX07, sequence (Q6UX07 whole entry, looked up): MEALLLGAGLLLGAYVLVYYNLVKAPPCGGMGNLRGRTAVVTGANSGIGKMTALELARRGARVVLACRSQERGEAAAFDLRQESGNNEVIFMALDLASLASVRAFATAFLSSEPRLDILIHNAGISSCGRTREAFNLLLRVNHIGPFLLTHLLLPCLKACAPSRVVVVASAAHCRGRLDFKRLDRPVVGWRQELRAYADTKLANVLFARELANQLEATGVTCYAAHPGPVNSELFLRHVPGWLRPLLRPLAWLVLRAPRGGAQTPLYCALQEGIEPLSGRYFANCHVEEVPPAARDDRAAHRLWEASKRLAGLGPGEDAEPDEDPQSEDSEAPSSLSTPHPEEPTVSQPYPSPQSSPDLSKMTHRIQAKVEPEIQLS
UniProt Q9NWS6, sequence (Q9NWS6 whole entry, looked up): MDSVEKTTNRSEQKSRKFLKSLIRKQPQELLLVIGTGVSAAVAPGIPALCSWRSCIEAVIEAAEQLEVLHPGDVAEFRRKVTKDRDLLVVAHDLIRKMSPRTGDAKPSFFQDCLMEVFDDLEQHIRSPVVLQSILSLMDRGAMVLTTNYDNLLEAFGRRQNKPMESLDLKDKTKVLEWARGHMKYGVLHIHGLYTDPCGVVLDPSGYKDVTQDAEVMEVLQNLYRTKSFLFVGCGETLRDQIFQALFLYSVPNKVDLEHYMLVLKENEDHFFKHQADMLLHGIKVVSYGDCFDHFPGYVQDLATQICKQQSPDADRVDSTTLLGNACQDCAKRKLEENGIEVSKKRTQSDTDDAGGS

Take FAM135A (UniProt Q9P2D6): the log2 fold change with erlotinib was 0.033; in experiment [1], 0.07; in experiment [2], -0.116; in experiment [3], 0.009; in experiment [4] it was 0.051; in experiment [5], -0.002.

Regarding DOP1A (UniProt Q5JWR5), the log2 fold change with erlotinib was 0.177; in [1], 0.009; in experiment [2], -0.152; in experiment [6], 0.035; in the experiment with ibrutinib it was -0.093; in experiment [3], -0.054. Also, the log2 fold change in experiment [4] is 0.092.

On to DHRS13 (UniProt Q6UX07), for which the log2 fold change was 0.014 with erlotinib; 0.043 in [7]; -0.006 in experiment [2]; 0.037 in [8]; 0.073 in experiment [9]; 0.047 in experiment [10]. In addition, the log2 fold change in [11] was -0.009; in experiment [12], 0.065; with IRAK-1-4 Inhibitor I it was -0.275; in experiment [13], -0.051; in the experiment with ralimetinib, 0.035; in experiment [4], -0.007. In addition, the log2 fold change in experiment [14] is 0.144; with pinometostat it was 0.224; in [5], -0.168; in experiment [15], -0.085.

In the case of CYP24A1 (UniProt Q07973), the log2 fold change is -0.042 with erlotinib; -0.796 (active) in experiment [7]; -0.072 in experiment [2]; 0.015 in experiment [8]; -0.13 in [6]; 0.091 in experiment [9]. In addition, the log2 fold change in [10] is -0.057; in experiment [11] it was 0.179; in experiment [12], 0.046; with IRAK-1-4 Inhibitor I it was -0.162; with ibrutinib, -0.044; in [13], 0.187. Also, the log2 fold change was 0.412 with ralimetinib; 0.069 in experiment [4]; 0.31 in experiment [14]; 0.276 with pinometostat; 0.083 in experiment [5]; -0.089 in experiment [15].

As for FAM118A (UniProt Q9NWS6), the log2 fold change in experiment [7] is 0.005; in [1] it was 0.098; in [8], 0.083; in [6], 0.089; in experiment [9], -0.365; in [10], 0.212. In addition, the log2 fold change in [11] was 0.084; in experiment [12] it was 0.078; with IRAK-1-4 Inhibitor I, -0.009; with ibrutinib, 0.045; in [13], -0.212; with ralimetinib it was -0.21. The log2 fold change in experiment [3] is -0.207; in experiment [14], -0.125; with pinometostat it was -0.054; in [5], -0.006; in [15] it was 0.014.

DNM2 isoform 4 (UniProt P50570): the log2 fold change with erlotinib is 0.042; in experiment [1], 0.084; in [2], -0.128; in [6] it was 0.261; in [9] it was -0.008; with IRAK-1-4 Inhibitor I it was 0.019. In addition, the log2 fold change in the experiment with ibrutinib was -0.074; in the experiment with ralimetinib, 0.005; in experiment [3] it was -0.101; in experiment [4], -0.047; in experiment [14], -0.04; in the experiment with pinometostat, -0.063. Moreover, the log2 fold change in [5] was 0.007.
